CSC inhib: cancer stem cell inhibition | cancer stem cell-like cells viability, luminescence | AID 2717 | 1.1% of 300,000 active | inhibition, % at 7.5 µM; in the data active = inhibition above about 75%; tested in HMLE shEcad cells
NR3A LBD binder: modulators (binders) of human NR3A ligand-binding domain; NR3A LBD differential scanning fluorimetry, Tm shift; 0% = protein alone, 100% = glycine-bound protein; Tm shift relative to glycine control, % at 25 µM; 2.5% of 340,000 active; AID 1259313;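 active = melting temperature shift of at least 10% of the positive control shift, at one fixed dose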
SKKanGAS inh: inhibitors of SKKanGAS S. pyogenes growth in kanamycin (SK-promoter or general growth effect); BacTiter-Glo, 6 h; inhibition, % at 7.5 µM; 1.3% of 300,000 active;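 active = mean replicate score, as percent of positive control median, at least 50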;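 note: strain carries kanamycin resistance gene driven by streptokinase promoter and grows in 40 µg/ml kanamycin; loss of luminescence reflects streptokinase promoter inhibition or plain growth inhibition; 0% = median of DMSO wells and 100% = positive control at its reference dose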
Beta apoptosis: beta cell apoptosis inhibition. INS-1E cytokine-induced death, ATP luminescence, 48 h; percent of positive-control rescue, neutral wells zero. 0.8% of 300,000 active. AID 435005. protection from apoptosis, % (test concentration not listed);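 active = Every replicate reaches about 75%, or at least half do and their mean reaches it too, limit read from the data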;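 note: 0% = cytokine-treated negative control wells and 100% = positive control rescue; higher means more ATP so stronger rescue from cytokine killing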
MPTP inh: permeability transition pore inhibition; isolated mouse mitochondria, Ca2+ swelling absorbance, 30 min; inhibition, % at 10 µM; 1.4% of 360,000 active; AID 602449;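 active = inhibition of 50% or more, scaled per plate between neutral and stimulator controls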;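 note: 0% = DMSO wells given calcium and 100% = 1 mM EGTA wells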
Mdm2 MdmX PPI: disrupts the human Mdm2-MdmX interaction; SaOS-2 split-luciferase Mdm2/MdmX complementation, luminescence; inhibition, % at 8 µM; 3% of 330,000 active;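 active = inhibition of at least 50% at 8 µM in the primary screen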
Starred values were filed as active, the others as inactive; nt = no result given. Most compounds without a hit are left out; they make up all but 6.9% or so of the library.

SMILES	CSC inhib	NR3A LBD binder	SKKanGAS inh	Beta apoptosis	MPTP inh	Mdm2 MdmX PPI
COc1ccc(S(=O)(=O)NCCS(=O)(=O)N2CCN(c3ccccc3)CC2)cc1	-4	19*	-10	nt	0	24
Nc1ccc2c(c1)Oc1ccccc1C=C2	110*	0	3	-13	4	20
CCN(C[C@H]1N[C@@](C)(C(=O)OC)[C@H]2C(=O)N(C)C(=O)[C@@H]12)C(=O)c1ccc(C(C)(C)C)cc1	nt	1	nt	nt	-2	7
C=CCC1(CC=C)CCCN1C(=O)c1cc(COc2cccc(OC)c2)on1	12	-1	0	5	1	17
CCOc1ccc(C(=O)NCC(=O)N2CC=C(c3ccccc3)CC2)cc1OCC	nt	1	6	0	-1	14
COc1cccc(C(=O)NC(=S)N2CCN(c3ccc(C(F)(F)F)cc3[N+](=O)[O-])CC2)c1	-8	-3	70*	nt	29	10
COc1ccc(OC)c(S(=O)(=O)Nc2ccc(C(N)=O)cc2)c1	-10	2	7	-1	0	29
Cc1nnc(SCC2=C(C(=O)O)N3C(=O)C(NC(=O)c4cc(F)c(F)cc4Cl)C3SC2)s1 (stereo not drawn)	-3	2	109*	5	-3	-1
Cc1nnc(SCC2=C(C(=O)O)N3C(=O)C(NC(=O)COc4ccc(F)cc4)C3SC2)s1 (stereo not drawn)	1	3	nt	-5	-3	2
CC(C)CC(=O)NC(=S)Nc1nc(-c2ccc(Cl)cc2)cs1	5	30*	nt	1	6	8
COc1cc2nc(N(CCCN(C)C)C(=O)c3ccc(S(=O)(=O)N(C)C4CCCCC4)cc3)sc2cc1OC	0	1	-2	nt	3	17
CN1C(C(=O)NCc2ccco2)CC2Cn3c(nc4cc5ccccc5cc43)C21 (stereo not drawn)	9	10*	5	-1	0	7
Nc1ccc(N=Nc2ccccc2)c(N)n1	nt	5	2	nt	0	-9
COc1cc(C2c3c([nH]c(=O)[nH]c3=O)Nc3ccc4ccccc4c32)ccc1O (stereo not drawn)	-9	27*	23	-6	-2	-3
COC(=O)c1ccc2c(c1)N(C)S(=O)(=O)c1cnc(SCC(=O)C(C)(C)C)nc1-2	-7	11*	5	-13	-1	15
CC(C)CC(=O)Nc1nc(-c2ccc(S(=O)(=O)N3CCOCC3)cc2)cs1	nt	0	1	nt	0	-12
CCc1nnc(NC(=O)c2ccc(-c3ccc(F)cc3)o2)s1	-2	16*	8	-7	-1	-2
O=C(c1ccc(Cl)cc1)c1c[nH]c(C(=O)NNc2ccccc2)c1	95*	4	-7	3	-1	25
COc1ccccc1OCCNC(=O)CSC(=S)N1CCCC1	-12	2	21	-3	3	-2
C=CCn1c(NC(=O)c2ccccc2)nc2ccccc21	12	1	65*	nt	1	21
CC(=O)O[C@H]1C[C@@]2(C)[C@@H](C[C@@H](O)[C@H]3[C@@]4(C)CC[C@@H](O)[C@@H](C)C4CC[C@@]32C)/C1=C(\CCC=C(C)C)C(=O)O (stereo partly drawn)	nt	-2	73*	nt	-4	nt
CCOC(=O)C1CCN(S(=O)(=O)c2ccc3c(c2)NC(=O)CS3)CC1	2	0	-2	2	-1	7
O=C(c1cccc(S(=O)(=O)N2CCN(c3ccccc3)CC2)c1)N1CCN(c2ccccc2O)CC1	-3	10*	35	2	-1	30
CNS(=O)(=O)c1cccc(C(=O)OCC(=O)c2ccc[nH]2)c1	2	39*	nt	1	-2	-12
CC(C)CCNc1nc(-c2ccco2)c2c(c1C#N)CCCC2	80*	0	41	-6	0	30
SMILES	CSC inhib	NR3A LBD binder	SKKanGAS inh	Beta apoptosis	MPTP inh	Mdm2 MdmX PPI
COc1ccc2sc(-c3ccc(SC)cc3)c(C#CCO)c2c1	83*	-5	nt	16	1	-68
O=C(Cc1ccc([N+](=O)[O-])cc1)Nc1cccnc1	-4	0	-3	81*	0	6
COC(=O)/C(=C/c1c[nH]c2ccccc12)[N+](=O)[O-]	14	16*	1	3	2	12
COc1ccc(C=O)cc1CSc1ccccn1	-8	-1	-13	-4	-1	14
COc1ccc(-c2nc(NC(C)=O)sc2-c2ccc(OC)cc2)cc1	-3	-32	67*	-10	18	19
CCc1c(C#N)c(SCCC(=O)Nc2cccc(OC)c2)nc2c1C(=O)CC(C)(C)C2	25	1	16	-7	2	31
CC(=O)c1ccc(-c2cc([C@H]3[C@H]4C=CC[C@@H](C)[C@@H]4C(=O)N3Cc3ccccc3)ccc2F)cc1	115*	0	33	0	-2	16
O=C1C2CCCN2C(=O)N1CCCN1CCN(c2cccc(Br)c2)CC1 (stereo not drawn)	6	1	4	-6	-2	-16
N=c1c(C(=O)NC2CCCCC2)cc2c(=O)n3ccccc3nc2n1Cc1ccccc1	1	-4	1	11	-1	25
CCOc1ccc(-c2c(C(=O)N/N=C/c3cccc(Br)c3)nnn2-c2nonc2N)cc1	-1	17*	9	3	-1	37
COc1ccc2nc(NC(=O)CSc3ccccc3)sc2c1	2	31*	-2	nt	0	-25
COc1ccc(-n2c(=O)c3c4c(sc3n3c(=S)[nH]nc23)CCC4)cc1	-1	2	65*	5	2	14
O=C(COc1ccc([N+](=O)[O-])cc1)Nc1ccc(C(=O)NCc2cccnc2)cc1	14	2	1	101*	5	5
O=C(N/N=C/c1cccnc1)c1cccc(NC(=O)c2ccc(Cl)cc2)c1	nt	16*	4	-1	0	-14
CC(=O)N1CCc2c(sc(NC(=O)Cc3ccc(C)cc3C)c2C#N)C1	7	-4	-6	5	0	10
CN1C(C(=O)NCc2ccccc2)CC2Cn3c(nc4cc5ccccc5cc43)C21 (stereo not drawn)	5	12*	15	-11	-1	8
CC(C)(C)n1cc(S(=O)(=O)c2ccccc2)[nH]c1=O	-11	5	-8	-1	-1	12
CN1CCN(C(=O)C2Cc3c(-c4cccc(F)c4)ccnc3O2)CC1 (stereo not drawn)	nt	nt	nt	nt	-3	nt
O=C(Nc1ccccc1O)c1ccccc1O	18	15*	3	nt	29	-27
Cc1ccc(-c2nc3ccccc3o2)cc1NC(=O)c1ccc2c(c1)OCO2	25	0	-9	11	1	-72
CSCC[C@H](NC(=O)C1CCN(S(=O)(=O)c2ccccc2)CC1)C(=O)NC1CC1	-5	-1	-6	-2	-2	-12
CC1CCCCC12NC(=O)N(CC(=O)Nc1cccc(S(=O)(=O)N3CCCCC3)c1)C2=O (stereo not drawn)	nt	-2	nt	nt	-1	-6
